SMILES strings stand for the structures. Screen size: about 39,000 compounds; about 3,300 (8.5%) were called active. Shown is part of a subset that was picked to be rich in actives.

The test relates to HepG2. Briefly: cytotoxicity call (relative viability < 0.9). The following applies: 10 µM.
With `C[C@H]1CN([C@@H](C)CO)C(=O)c2cc(C#CCc3ccccc3)cnc2O[C@H]1CN(C)C(=O)Cc1cccnc1`, the cytotoxicity call is “inactive”.

`C[C@H]1CN([C@@H](C)CO)C(=O)Cc2cc(NC(=O)c3ccncc3)ccc2O[C@@H]1CN(C)Cc1ccc(Oc2ccccc2)cc1`: the cytotoxicity call is “inactive”. In the case of `C[C@H](CO)N1C[C@H](C)[C@H](CN(C)S(=O)(=O)c2ccc(F)cc2)Oc2ccc(NS(=O)(=O)c3ccccc3)cc2C1=O`, the cytotoxicity call was “inactive”. As for `C[C@@H]1CCCCO[C@@H](CN(C)S(C)(=O)=O)[C@@H](C)CN([C@@H](C)CO)C(=O)c2cc(N(C)C)ccc2O1`, the entry is “inactive”; as for `Cc1noc(C)c1NC(=O)Nc1ccc2c(c1)CC(=O)N([C@H](C)CO)C[C@H](C)[C@@H](CN(C)C(=O)NC(C)C)O2`, “inactive”. On to `C[C@@H]1CCCCO[C@@H](CN(C)C(=O)C2CCCCC2)[C@H](C)CN([C@H](C)CO)C(=O)c2cc(NC(=O)c3ccncc3)ccc2O1`, for which the cytotoxicity call was “inactive”. Consider `C[C@H]1CCCCO[C@H](CN(C)C(=O)Nc2cccc3ccccc23)[C@@H](C)CN([C@@H](C)CO)C(=O)c2cc(NS(=O)(=O)c3cn(C)cn3)ccc2O1`, for which the cytotoxicity call is “inactive”.

With `Cc1ccc(C(=O)Nc2cccc(C(F)(F)F)c2)cc1Nc1nc(-c2cccnc2)nc2c1cnn2C`, the cytotoxicity call was “active”.

For `O=C(CCCCCNC(=O)OCc1ccc(CO[C@@H]2C[C@H](c3ccc(Br)cc3)C=C(C(=O)N3CCN(Cc4ccccc4)CC3)O2)cc1)NO`, the cytotoxicity call was “inactive”. With `C[C@@H]1CN([C@@H](C)CO)C(=O)c2cc(NC(=O)Nc3ccc(C(F)(F)F)cc3)ccc2O[C@@H](C)CCCCO[C@@H]1CN(C)C(=O)NC1CCCCC1` the entry was “inactive”; with `C[C@@H]1CCCCO[C@@H](CN(C)Cc2ccccc2)[C@H](C)CN([C@@H](C)CO)C(=O)c2cc(NC(=O)Nc3cccc4ccccc34)ccc2O1`, “inactive”; with `COc1ccc2c3c(n(c2c1)C)[C@H](CO)N(C[C@]13CCN(CC1)C(=O)Nc1ccc(cc1F)F)C(=O)Nc1ccc(cc1)F`, “inactive”.

Turning to `CN1CCC(=C2c3ccccc3Sc3ccccc32)CC1.O=C(O)C=CC(=O)O`, the cytotoxicity call was “active”. As to `COc1ccc(NC(=O)N(C)C[C@@H]2Oc3ncc(-c4cccc(C(F)(F)F)c4)cc3C(=O)N([C@H](C)CO)C[C@@H]2C)cc1`, the cytotoxicity call is “inactive”. `C[C@@H]1CCCCO[C@H](CN(C)S(=O)(=O)c2cn(C)cn2)[C@@H](C)CN([C@@H](C)CO)C(=O)c2cc(NS(=O)(=O)c3cccs3)ccc2O1`: the cytotoxicity call was “inactive”.

Consider `CCN(CC)CCOC(=O)C(c1ccccc1)c1ccccc1.Cl`, for which the cytotoxicity call was “inactive”. With `CC(=O)OC1CCC2(C)C(CCC3(C)C2CC=C2C4CC(C)(C)CCC4(C(=O)O)CCC23C)C1(C)C` (stereo not given) the entry was “inactive”. With `C[C@@H]1CCCCO[C@@H](CN(C)Cc2ccccc2)[C@@H](C)CN([C@@H](C)CO)C(=O)c2cc(NC(=O)Cc3ccccc3)ccc2O1` the entry was “inactive”; with `O=C([C@@H]1[C@@H](CO)[C@@H]2Cn3c(cccc3=O)[C@@H]2N1CC1CCCC1)N1CCOCC1`, “inactive”.

`C[C@H]1CN([C@@H](C)CO)C(=O)c2cc(NS(C)(=O)=O)ccc2O[C@H]1CN(C)Cc1ccc(C(=O)Nc2ccccc2N)cc1`: the cytotoxicity call was “inactive”.

For `COc1ccc(NC(=O)N(C)C[C@H]2OCCCC[C@H](C)Oc3ccc(NS(=O)(=O)c4c(C)noc4C)cc3C(=O)N([C@@H](C)CO)C[C@@H]2C)cc1`, the cytotoxicity call was “inactive”. With `CC[C@H]1OC(=O)[C@H](C)[C@@H](O[C@H]2C[C@@](C)(OC)[C@@H](O)[C@H](C)O2)[C@H](C)[C@@H](O[C@@H]2O[C@H](C)C[C@H](N(C)C)[C@H]2O)[C@](C)(O)C[C@@H](C)C(=O)[C@H](C)[C@@H](O)[C@]1(C)O` the entry was “active”; with `CO[C@H]1C[C@@H](O[C@@H]2/C(C)=C/C[C@@H]3C[C@@H](C[C@]4(CC[C@H](C)[C@@H](C5CCCCC5)O4)O3)OC(=O)[C@@H]3C=C(C)/C(=N/O)[C@H]4OC/C(=C\C=C\[C@@H]2C)[C@]43O)O[C@@H](C)[C@@H]1O`, “inactive”. Consider `COc1ccc(S(=O)(=O)N(C)C[C@@H]2OCCCC[C@@H](C)Oc3ccc(NC(=O)Nc4ccc(C(F)(F)F)cc4)cc3C(=O)N([C@H](C)CO)C[C@H]2C)cc1`, for which the cytotoxicity call was “inactive”. With `C[C@H](CO)N1C[C@H](C)[C@H](CN(C)S(=O)(=O)c2ccc(F)cc2)OCCCC[C@H](C)Oc2ccc(NS(=O)(=O)c3cn(C)cn3)cc2C1=O` the entry was “inactive”; with `O=c1[nH]nc2ccccn12`, “inactive”.

Consider `COc1ccc(CN2C[C@@H](C)[C@H](OC)CN(C)C(=O)c3cc(NC(=O)c4nc5ccccc5s4)ccc3OC[C@@H]2C)cc1`, for which the cytotoxicity call is “active”.

With `C[C@@H]1CN([C@H](C)CO)C(=O)c2cc(C#Cc3cccc(F)c3)cnc2O[C@@H]1CN(C)CC1CCOCC1`, the cytotoxicity call was “inactive”.

For `C[C@@H]1CCCCO[C@H](CN(C)Cc2ccncc2)[C@@H](C)CN([C@H](C)CO)C(=O)c2cc(NC(=O)Nc3ccc(C(F)(F)F)cc3)ccc2O1`, the cytotoxicity call is “inactive”.

Regarding `N#CCC(=O)N1CCSCC1`, the cytotoxicity call was “inactive”. As for `COc1ccc(NC(=O)Nc2cccc3c2O[C@H](CN(C)C(=O)Nc2ccc(C(F)(F)F)cc2)[C@@H](C)CN([C@@H](C)CO)C3=O)cc1`, the entry is “inactive”; as for `COc1ccc(CN(C)C[C@H]2OCCCC[C@H](C)Oc3ccc(NS(=O)(=O)c4ccc(C)cc4)cc3C(=O)N([C@H](C)CO)C[C@H]2C)cc1`, “inactive”. For the compound `COc1ccc(S(=O)(=O)Nc2ccc3c(c2)CC(=O)N([C@@H](C)CO)C[C@H](C)[C@@H](CN(C)C(=O)NC(C)C)O3)cc1`, the cytotoxicity call was “inactive”. As for `C[C@@H]1CCCCO[C@@H](CN(C)CC2CCCCC2)[C@@H](C)CN([C@@H](C)CO)C(=O)c2cc(NC(=O)NC3CCCCC3)ccc2O1`, the cytotoxicity call was “inactive”. Consider `Cc1cccc(C)c1NC(=O)C1CCCCN1C.Cl` (stereo not given), for which the cytotoxicity call was “inactive”.

`CCN1C[C@]23CN(C(=O)c4ccn[nH]4)C[C@@H](C[C@H]2S1(=O)=O)O3`: the cytotoxicity call is “inactive”. As for `CC(=O)O[C@@H]1[C@H](OC(C)=O)N(C)C(=O)N1C`, the entry is “inactive”; as for `Cc1noc(C)c1NC(=O)N(C)C[C@@H]1Oc2c(NC(=O)Nc3ccc(C(F)(F)F)cc3)cccc2C(=O)N([C@@H](C)CO)C[C@H]1C`, “inactive”; as for `Cc1noc(C)c1S(=O)(=O)Nc1ccc2c(c1)C(=O)N([C@@H](C)CO)C[C@@H](C)[C@@H](CN(C)C(=O)Nc1ccccc1)OCCCC[C@@H](C)O2`, “inactive”. With `CCN(CC)CCCCNc1ncc2cc(-c3cc(OC)cc(OC)c3)c(NC(=O)NC(C)(C)C)nc2n1` the entry was “active”; with `C[C@H](CO)N1C[C@H](C)[C@H](CN(C)S(=O)(=O)c2ccc(Cl)cc2)OCCCC[C@H](C)Oc2ccc(NS(=O)(=O)c3ccccc3)cc2C1=O`, “active”; with `Cc1ccc(S(=O)(=O)Nc2ccc3c(c2)C(=O)N([C@@H](C)CO)C[C@H](C)[C@@H](CN(C)C(=O)NC2CCCCC2)OCCCC[C@H](C)O3)cc1`, “active”. With `COc1ccc(CN(C)C[C@H]2OCCCC[C@@H](C)Oc3ccc(NS(=O)(=O)c4cccs4)cc3C(=O)N([C@H](C)CO)C[C@@H]2C)cc1` the entry was “inactive”; with `Cc1cc(C(=O)Nc2cccc3c2O[C@@H](CN(C)Cc2ccc(Oc4ccccc4)cc2)[C@H](C)CN([C@@H](C)CO)C3=O)n(C)n1`, “inactive”.

For `C[C@@H]1CN([C@@H](C)CO)C(=O)c2cc(NS(=O)(=O)c3cccs3)ccc2O[C@@H](C)CCCCO[C@@H]1CN(C)C(=O)Nc1cccc2ccccc12`, the cytotoxicity call is “inactive”. As for `C[C@@H]1CN([C@@H](C)CO)C(=O)c2cc(NS(=O)(=O)c3ccc(Cl)cc3)ccc2O[C@@H](C)CCCCO[C@@H]1CN(C)Cc1ccncc1`, the entry is “inactive”; as for `COc1nc2ccc(Br)cc2cc1[C@@H](c1ccccc1)[C@@](O)(CCN(C)C)c1cccc2ccccc12`, “inactive”; as for `COc1ccc(CN(C)C[C@@H]2OCCCC[C@H](C)Oc3ccc(NC(=O)Nc4cccc5ccccc45)cc3C(=O)N([C@H](C)CO)C[C@H]2C)cc1`, “active”. With `COc1ccc(C#Cc2cccc(-c3nc(C(=O)N4CCN(Cc5ccccc5)CC4)cc4c3[C@@H](CCO)N(S(=O)C(C)(C)C)C4)c2)cc1OC` (stereo not given in full) the entry was “inactive”; with `c1ccc(-c2nc(C34CC5CC(CC(C5)C3)C4)cs2)cc1`, “inactive”; with `C[C@@H]1CN([C@@H](C)CO)C(=O)c2cc(NC(=O)c3ccncc3)ccc2O[C@@H](C)CCCCO[C@@H]1CN(C)C(=O)NC1CCCCC1`, “active”. As for `CC(C)NC(=O)Nc1ccc2c(c1)CC(=O)N([C@H](C)CO)C[C@@H](C)[C@H](CN(C)Cc1ccc(Oc3ccccc3)cc1)O2`, the entry is “inactive”. For the compound `CC(C)NC(=O)N(C)C[C@@H]1Oc2ccc(NC(=O)c3ccncc3)cc2CC(=O)N([C@@H](C)CO)C[C@H]1C`, the cytotoxicity call is “inactive”. With `CC(C)C[C@H](NC(=O)[C@@H](COC(C)(C)C)NC(=O)[C@H](Cc1ccc(O)cc1)NC(=O)[C@H](CO)NC(=O)[C@H](Cc1c[nH]c2ccccc12)NC(=O)[C@H](Cc1cnc[nH]1)NC(=O)[C@@H]1CCC(=O)N1)C(=O)N[C@@H](CCCNC(=N)N)C(=O)N1CCC[C@H]1C(=O)NNC(N)=O` the entry was “inactive”; with `C[C@@H]1CCCCO[C@@H](CN(C)Cc2ccc(C(F)(F)F)cc2)[C@H](C)CN([C@@H](C)CO)C(=O)c2cc(NC(=O)Nc3ccccc3)ccc2O1`, “inactive”; with `CNC(=O)C[C@@H]1CC[C@@H]2[C@H](COC[C@H](O)CN2C(=O)c2ccc3c(c2)OCO3)O1`, “inactive”. `C[C@@H]1CN([C@H](C)CO)C(=O)c2cccc(NC(=O)Nc3ccc(F)cc3)c2O[C@@H]1CN(C)CC1CCCCC1`: the cytotoxicity call is “inactive”.

With `CN1C(=O)c2ccccc2C1=O`, the cytotoxicity call is “inactive”. With `CCN1[C@H](C(=O)NCCc2cn(C)cn2)[C@@H](CO)[C@@H]2Cn3c(ccc(-c4ccncc4)c3=O)[C@@H]21` the entry was “inactive”; with `Cc1noc(C)c1S(=O)(=O)Nc1ccc2c(c1)C(=O)N([C@H](C)CO)C[C@H](C)[C@H](CN(C)S(=O)(=O)c1ccc(Cl)cc1)O2`, “inactive”. As for `Cc1noc(C)c1NC(=O)N(C)C[C@H]1Oc2ccc(NC(=O)C3CC3)cc2CC(=O)N([C@@H](C)CO)C[C@@H]1C`, the cytotoxicity call was “inactive”. With `COc1ccc(NC(=O)N(C)C[C@@H]2OCCCC[C@H](C)Oc3ccc(NC(=O)c4ccccc4)cc3C(=O)N([C@H](C)CO)C[C@@H]2C)cc1` the entry was “inactive”.

With `CON=C1CC2(CC3CC(CC=C(C)CC(C)C=CC=C4COC5C(O)C(C)=CC(C(=O)O3)C45O)O2)OC(C(C)=CC(C)C)C1C` (stereo not given), the cytotoxicity call is “active”. For the compound `O=C([O-])CCC(=O)OCC(NC(=O)C(Cl)Cl)C(O)c1ccc([N+](=O)[O-])cc1.[Na+]` (stereo not given), the cytotoxicity call was “active”. With `Cc1ccc(S(=O)(=O)N2C[C@@H](O)COC[C@H]3O[C@H](CC(=O)NCc4ccc(C(F)(F)F)cc4)CC[C@@H]32)cc1` the entry was “inactive”.

The record behind these values is the antibiotic and cytotoxicity screens of Wong et al. (2023).
